# In PubChem BioAssay (Tox21):
# “And” between values parts separate entries of the source, which are not always exact repeats. Equal entries are not always repeated. Inconclusive results are not listed. Where a call stands in place of a potency, no number is given. The source holds several records for some structures; these can differ, active in one and inactive in another. The source made the active and inactive calls. The call rests on the fitted dose curve; in most records, active means well fitted curve in the direction sought with a large enough effect in the repeat runs; inconclusive means weak or mixed curves; inactive means no such curve, though single readings can be large; an effect the other way counts as inactive or inconclusive.
# Legend:
# [1] = A CellTox Green Cytotoxicity Assay to monitor cytotoxicity in HepG2 cells - 32 hour (AID 1224883); further: nearly all actives have a fitted effect of over 50% in size; further: potency means the concentration at half of the fitted maximal effect
# How it was run: (§1)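 Fluorescent DNA-binding dye, 600 HepG2 cells/well, 5 h preincubation then compound in DMSO; same plates read at 0–40 h, 37 C.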
# [2] = A CellTox Green Cytotoxicity Assay to monitor cytotoxicity in HEK293 cells - 8 hour (AID 1224884); further: nearly all actives have a fitted effect of over 35% in size; further: potency means the concentration at half of the fitted maximal effect
# How it was run: (§2)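 Homogeneous no-lysis format: HEK293 cell suspension mixed with CellTox Green reagent, seeded, incubated 5 h at 37 C/5% CO2, then dosed by pintool with compound in DMSO.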
# [3] = qHTS RealTime-Glo MT Cell Viability Assay in HepG2 cells - 16 hour (AID 1224885); further: nearly all actives have a fitted effect of over 50% in size; further: potency means the concentration at half of the fitted maximal effect
# How it was run: (§3)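 HepG2 cells were seeded at 600 cells/well together with NanoLuc luciferase and a cell-permeant prosubstrate, preincubated 5 h at 37 C/5% CO2, then pin-dosed with compounds in DMSO. Nonlytic luminescence from viable cells was read at each time point.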
# [4] = qHTS RealTime-Glo MT Cell Viability Assay in HEK293 cells - 24 hour (AID 1224886); further: nearly all actives have a fitted effect of over 50% in size; further: potency means the concentration at half of the fitted maximal effect; on activity change, negative = cytotoxicity: top concentration of the series differs between compounds
# How it was run: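 HEK293 cells were seeded at 600 cells/well together with NanoLuc luciferase and cell-permeant prosubstrate, preincubated 5 h at 37 C/5% CO2, then given compound in DMSO by pintool. Luminescence from viable-cell prosubstrate reduction was read repeatedly over 40 h.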
# [5] = qHTS RealTime-Glo MT Cell Viability Assay in HEK293 cells - 8 hour (AID 1224887); further: nearly all actives have a fitted effect of over 50% in size; further: potency means the concentration at half of the fitted maximal effect; on activity change, negative = cytotoxicity: top concentration of the series differs between compounds
# How it was run: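 Measured as luminescence from the same continuously cultured HEK293 wells at successive time points (0, 8, 16, 24, 32, 40 h) after compound addition. Reagent present from seeding; dosing at 5 h; incubation 37 C.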
# [6] = A CellTox Green Cytotoxicity Assay to monitor cytotoxicity in HEK293 cells - 16 hour (AID 1224888); further: nearly all actives have a fitted effect of over 35% in size; further: potency means the concentration at half of the fitted maximal effect
# How it was run: as §2
# [7] = A CellTox Green Cytotoxicity Assay to monitor cytotoxicity in HepG2 cells - 8 hour (AID 1224890); further: nearly all actives have a fitted effect of over 45% in size; further: potency means the concentration at half of the fitted maximal effect
# How it was run: as §1
# [8] = qHTS assay to identify small molecule antagonists of the estrogen receptor alpha (ER-alpha) signaling pathway using the BG1 cell line in the presence of 0.1 nM 17-beta-estradiol - cell viability counter screen (AID 1259241); further: nearly all actives have a fitted effect of over 40% in size; further: potency means the concentration at half of the fitted maximal effect
# How it was run: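 Cells were plated and left 24 hr, compounds in DMSO were pinned in, 17beta-estradiol was added to 0.1 nM final, and after 22 hr CellTiter-Fluor reagent was added for 30 min before fluorescence was read.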
# [9] = qHTS assay to identify small molecule antagonists of the androgen receptor (AR) signaling pathway using the MDA cell line in the presence of 0.5 nM R1881 - cell viability counter screen (AID 1259242); further: nearly all actives have a fitted effect of over 45% in size; further: potency means the concentration at half of the fitted maximal effect
# How it was run: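 Human breast carcinoma MDA-kb2 cells, cultured without CO2, receive compounds alongside 0.5 nM (final) R1881 agonist. After 16 hr at 37C, viability is taken as live-cell protease signal.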
# [10] = qHTS RealTime-Glo MT Cell Viability Assay in HepG2 cells - 0 hour (AID 1224889); further: nearly all actives have a fitted effect of over 50% in size
# How it was run: as §3
compound,measurement,setting,value
O=C(Nc1ccc(Cl)c(Cl)c1)c1cc(Cl)cc(Cl)c1O,Potency,[1],11 µM (active)
same,Potency,[2],inactive
same,Potency,[3],inactive
same,Potency,[4],4.9 µM (active)
same,Potency,[5],inactive
same,Potency,[6],inactive
same,Potency,[7],inactive
CN(C)CCCN1c2ccccc2CCc2ccccc21,Potency,[1],54.9 µM (active)
same,Potency,[2],inactive
same,Potency,[3],inactive
same,Potency,[4],inactive
same,Potency,[5],inactive
same,Potency,[6],inactive
same,Potency,[7],inactive
same,Potency,[8],inactive
same,Potency,[9],inactive
OCCCS,Potency,[1],inactive
same,Potency,[2],inactive
same,Potency,[3],inactive
same,Potency,[4],inactive
same,Potency,[5],inactive
same,Potency,[10],inactive
same,Potency,[7],inactive
same,Potency,[8],inactive
same,Potency,[9],inactive
C/C=C/c1ccc(OC)c(OC)c1,Potency,[1],inactive
same,Potency,[2],inactive
same,Potency,[3],inactive
same,Potency,[4],inactive
same,Potency,[6],inactive
same,Potency,[10],inactive
same,Potency,[7],inactive
same,Potency,[8],inactive
same,Potency,[9],inactive
CCCCCCCCCCCCCc1ccccc1,Potency,[1],inactive
same,Potency,[2],inactive
same,Potency,[3],inactive
same,Potency,[4],inactive
same,Potency,[5],inactive
same,Potency,[10],inactive
same,Potency,[7],inactive
same,Potency,[8],inactive
CCOCOCC,Potency,[1],inactive
same,Potency,[2],inactive
same,Potency,[3],inactive
same,Potency,[4],inactive
same,Potency,[6],inactive
same,Potency,[10],inactive
same,Potency,[7],inactive
same,Potency,[8],inactive
same,Potency,[9],inactive
CCCCCCCOC(=O)c1ccc(O)cc1,Potency,[1],24.5 µM (active)
same,Potency,[2],inactive
same,Potency,[3],inactive
same,Potency,[4],24.6 µM (active) and 21.9 µM (active)
same,Potency,[6],inactive
same,Potency,[10],inactive
same,Potency,[7],inactive and 38.9 µM (active)
same,Potency,[8],inactive
same,Potency,[9],inactive
CCOC(=O)CN,Potency,[1],inactive
same,Potency,[2],inactive
same,Potency,[3],inactive
same,Potency,[4],inactive
same,Potency,[5],inactive
same,Potency,[10],inactive
same,Potency,[7],inactive
same,Potency,[8],inactive
same,Potency,[9],inactive
C=C/C=C/C=C/CCCCC,cytotoxicity increase,[1],-4.15% [at 15.8 µM] (inactive)
same,cytotoxicity increase,[2],-3.53% [at 15.8 µM] (inactive)
same,"activity change, negative = cytotoxic",[3],-10.1% [at 15.8 µM] (inactive)
same,"activity change, negative = cytotoxicity",[4],13% [at 15.8 µM] (inactive)
same,"activity change, negative = cytotoxicity",[5],-1.22% [at 15.8 µM] (inactive)
same,"activity change, negative = cytotoxicity",[10],-16.9% [at 15.8 µM] (inactive)
same,cytotoxicity increase,[7],-1.01% [at 15.8 µM] (inactive)
same,"activity change, negative = cytotoxicity",[8],-4.24% [at 19 µM] (inactive)
same,"viability change, negative = cytotoxic",[9],-0.871% [at 19 µM] (inactive)
CC=O,Potency,[1],36.3 µM (active)
same,Potency,[2],57.5 µM (active)
same,Potency,[3],51.3 µM (active)
same,Potency,[4],0.575 µM (active)
same,Potency,[5],inactive
same,Potency,[10],inactive
same,Potency,[7],57.5 µM (active)
same,Potency,[8],inactive
same,Potency,[9],32 µM (active)
Brc1ccccn1,Potency,[1],inactive
same,Potency,[2],inactive
same,Potency,[3],inactive
same,Potency,[4],inactive
same,Potency,[5],inactive
same,Potency,[10],inactive
same,Potency,[7],inactive
same,Potency,[8],inactive
same,Potency,[9],inactive
CCCCOc1ccc(C(=O)CCN2CCCCC2)cc1,Potency,[1],12 µM (active)
same,Potency,[2],inactive
same,Potency,[3],23.9 µM (active)
same,Potency,[4],23.9 µM (active)
same,Potency,[6],inactive
same,Potency,[10],inactive
same,Potency,[7],21.3 µM (active)
same,Potency,[8],inactive
Clc1nc2ccccc2s1,Potency,[1],inactive
same,Potency,[2],inactive
same,Potency,[3],inactive
same,Potency,[4],inactive
same,Potency,[6],inactive
same,Potency,[10],inactive
same,Potency,[7],inactive
same,Potency,[8],inactive
same,Potency,[9],inactive
c1ccc2c(c1)CCC2,Potency,[1],inactive
same,Potency,[2],inactive
same,Potency,[3],inactive
same,Potency,[4],inactive
same,Potency,[6],inactive
same,Potency,[10],inactive
same,Potency,[7],inactive
same,Potency,[8],inactive
CCCCCCCC/C=C\CCCCCCCC(=O)OCCOC(=O)CCCCCCC/C=C\CCCCCCCC,Potency,[1],inactive
same,Potency,[2],inactive
same,Potency,[3],inactive
same,Potency,[4],inactive
same,Potency,[6],inactive
same,Potency,[10],inactive
same,Potency,[7],inactive
same,Potency,[8],inactive
same,Potency,[9],inactive
CCN=c1cc2oc3cc(NCC)c(C)cc3c(-c3ccccc3C(=O)OCC)c-2cc1C,Potency,[1],21.8 µM (active)
same,Potency,[2],10.9 µM (active) and 9.77 µM (active)
same,Potency,[3],43.5 µM (active) and 24.5 µM (active)
same,Potency,[4],2.45 µM (active) and 1.74 µM (active)
same,Potency,[5],17.3 µM (active) and 17.4 µM (active)
same,Potency,[10],inactive
same,Potency,[7],21.8 µM (active) and 6.92 µM (active)
same,Potency,[8],8.6 µM (active) and 10.9 µM (active)
same,Potency,[9],965 nM (active) and 864 nM (active)
Cc1cncc(C)c1,Potency,[1],inactive
same,Potency,[2],inactive
same,Potency,[3],inactive
same,Potency,[4],inactive
same,Potency,[5],inactive
same,Potency,[10],inactive
same,Potency,[7],inactive
same,Potency,[8],inactive
same,Potency,[9],inactive
CCC(C)C(=O)OC (stereo not given),Potency,[1],inactive
same,Potency,[2],inactive
same,Potency,[3],inactive
same,Potency,[4],inactive
same,Potency,[5],inactive
same,Potency,[6],inactive
same,Potency,[7],inactive
same,Potency,[8],inactive
same,Potency,[9],inactive
NCCCCCCNCCCCCCN,Potency,[1],inactive
same,Potency,[2],inactive
same,Potency,[3],inactive
same,Potency,[4],inactive
same,Potency,[5],inactive
same,Potency,[10],inactive
same,Potency,[7],inactive
same,Potency,[9],inactive
CCCC(C)CCC(C)=O (stereo not given),Potency,[1],inactive
same,Potency,[2],inactive
same,Potency,[3],inactive
same,Potency,[4],inactive
same,Potency,[5],inactive
same,Potency,[10],inactive
same,Potency,[8],inactive
same,Potency,[9],inactive
CCO[Si](CCCSSSSCCC[Si](OCC)(OCC)OCC)(OCC)OCC,Potency,[1],inactive
same,Potency,[2],inactive
same,Potency,[3],inactive
same,Potency,[4],inactive
same,Potency,[5],inactive
same,Potency,[10],inactive
same,Potency,[7],inactive
same,Potency,[8],inactive
O=c1cccc[nH]1,Potency,[1],inactive
same,Potency,[2],inactive
same,Potency,[3],inactive
same,Potency,[4],inactive
same,Potency,[6],inactive
same,Potency,[10],inactive
same,Potency,[7],inactive
same,Potency,[8],inactive
CC(C)c1ccc(O)c(C(C)C)c1,Potency,[1],27.5 µM (active)
same,Potency,[2],inactive
same,Potency,[3],inactive
same,Potency,[4],inactive
same,Potency,[6],19.5 µM (active)
same,Potency,[10],inactive
same,Potency,[7],43.6 µM (active)
same,Potency,[8],inactive
same,Potency,[9],inactive
CSc1ccc2c(c1)N(CCC1CCCCN1C)c1ccccc1S2 (stereo not given),Potency,[1],34.5 µM (active) and 23.9 µM (active)
same,Potency,[2],34.5 µM (active)
same,Potency,[3],54.7 µM (active) and 23.9 µM (active)
same,Potency,[4],15.4 µM (active)
same,Potency,[5],19.4 µM (active)
same,Potency,[6],30.8 µM (active)
same,Potency,[9],54.3 µM (active)
